Assay results from PubChem BioAssay (Tox21).
Several values for one entry are separate records, joined by “and”; a condition that tells them apart may be missing. Equal entries are not always repeated. Results filed as inconclusive are left out. A call without a number means that no potency is given here. More than one record can exist for a structure, and the calls need not agree. Activity calls are given as the source filed them. Unless noted, the call rests on the fitted dose curve; in most records, active means well fitted cell-killing curve with a large enough effect in the repeat runs; inconclusive means weak or mixed curves; inactive means no such curve, though single readings can be large or run the other way.

System: not listed separately
Assay: qHTS assay to identify small molecule antagonists of the peroxisome proliferator-activated receptor delta (PPARd) signaling pathway - cell viability counter screen (AID 743213); further: nearly all actives have a fitted effect of over 50% in size; further: potency means the concentration at half of the fitted maximal effect
Settings: PPARd-bla HEK293H viability, CellTiter-Glo luminescence, 17 h; series mostly up to 62 µM; viability change, negative = cytotoxic: at the top concentration
Outline: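 HEK293H PPARd UAS-bla cells, 5 h pre-incubation, compound + L165041 300 nM final, 17 h 37 C; B/G FRET substrate 2 h RT; then CellTiter-Glo 30 min RT, luminescence.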

Q: With `OC(CCl)CCl` as the compound, how does the Potency read?
A: inactive

Q: With `c1cc(N(CC2CO2)CC2CO2)ccc1OCC1CO1` (centres undefined) as the compound, how does the Potency read?
A: inactive

Q: With `CN(C)CCC=C1c2ccccc2CCc2ccccc21` as the compound, how does the Potency read?
A: 24.5 µM (active)

Q: For `NC=O`, which “viability change, negative = cytotoxic” value is on record?
A: -1.39% [at 80.4 µM] (inactive)

Q: Which Potency does the source give for `O=CCc1ccccc1` here?
A: inactive

Q: For `CCCCOCCOCCOCCO`, which Potency is on record?
A: inactive

Q: With `CCOCCOCCO` as the compound, how does the Potency read?
A: inactive

Q: For `CCC(C)(O)CCCC(C)C` (centres undefined), which “viability change, negative = cytotoxic” value is on record?
A: 0.408% (inactive)

Q: Which “viability change, negative = cytotoxic” value does the source give for `O=P(O)(O)O` here?
A: -9.36% (inactive)

Q: For `CCCCNS(=O)(=O)c1ccccc1`, which “viability change, negative = cytotoxic” value is on record?
A: -17.6% (inactive)

Q: For `Cc1ccc(C)c(O)c1C`, which Potency is on record?
A: inactive

Q: Which “viability change, negative = cytotoxic” value does the source give for `Cc1[nH]c(=O)c(C#N)cc1-c1ccncc1` here?
A: -19.3% (inactive)

Q: For `CNCCCC12CCC(c3ccccc31)c1ccccc12`, which Potency is on record?
A: 9.77 µM (active) and 16.8 µM (active)

Q: With `Cc1cccc(C(=O)O)c1` as the compound, how does the Potency read?
A: inactive

Q: With `Nc1ncn([C@@H]2O[C@H](CO)[C@@H](O)[C@H]2O)c(=O)n1` as the compound, how does the “viability change, negative = cytotoxic” value read?
A: -4.18% (inactive)

Q: With `OC1CCCCCCCCCCC1` as the compound, how does the “viability change, negative = cytotoxic” value read?
A: 2.41% (inactive)

Q: Which Potency does the source give for `c1ccncc1` here?
A: inactive

Q: For `Nc1ncnc2nc[nH]c12`, which Potency is on record?
A: inactive

Q: Which Potency does the source give for `CC(C(=O)O)c1cccc(C(=O)c2ccccc2)c1` (centres undefined) here?
A: inactive

Q: Which Potency does the source give for `Cc1c(C(N)=O)cc([N+](=O)[O-])cc1[N+](=O)[O-]` here?
A: inactive

Q: With `CC(C)OC=O` as the compound, how does the “viability change, negative = cytotoxic” value read?
A: 0.0131% (inactive)

Q: With `O=[N+]([O-])c1ccc2c(c1)Cc1ccccc1-2` as the compound, how does the Potency read?
A: inactive

Q: With `Cc1c(OCC(F)(F)F)ccnc1CS(=O)c1nc2ccccc2[nH]1` (centres undefined) as the compound, how does the Potency read?
A: inactive

Q: For `CC(C)OC(=O)C(C)(C)Oc1ccc(C(=O)c2ccc(Cl)cc2)cc1`, which Potency is on record?
A: 49 µM (active) and inactive

Q: For `c1ccc2c(c1)c1cccc3ccc4cccc2c4c31`, which Potency is on record?
A: inactive

Q: Which Potency does the source give for `O=Cc1ccccc1O` here?
A: inactive

Q: For `C[C@]12CC[C@H]3[C@@H](CCC4=CC(=O)CC[C@@]43C)[C@@H]1CC[C@@H]2C(=O)CO`, which Potency is on record?
A: inactive

Q: For `O=CCCCC=O`, which Potency is on record?
A: inactive

Q: Which Potency does the source give for `COC(C)COC(C)COC(C)CO` (centres undefined) here?
A: inactive

Q: Which Potency does the source give for `COC(=O)C1=C(C)NC(C)=C(C(=O)OCCN(C)Cc2ccccc2)C1c1cccc([N+](=O)[O-])c1` (centres undefined) here?
A: 48.7 µM (active) and 26.6 µM (active)

Q: Which “viability change, negative = cytotoxic” value does the source give for `CC(C)Oc1ccc2c(=O)c(-c3ccccc3)coc2c1` here?
A: 22.3% (inactive)

Q: Which Potency does the source give for `Clc1nc(Cl)c(Cl)c(Cl)c1Cl` here?
A: inactive

Q: For `O=C(/C=C/C=C/c1ccc2c(c1)OCO2)N1CCCCC1`, which “viability change, negative = cytotoxic” value is on record?
A: -13.1% (inactive)

Q: Which Potency does the source give for `C[C@]12CCC(=O)C=C1CC[C@@H]1[C@@H]2C(=O)C[C@@]2(C)[C@H]1CC[C@]2(O)C(=O)CO` here?
A: 49 µM (active) and inactive

Q: For `CN1C(C(=O)Nc2ccccn2)=C(O)c2ccccc2S1(=O)=O`, which Potency is on record?
A: inactive

Q: Which Potency does the source give for `Cc1ccc(C(=O)c2cc(O)c(O)c([N+](=O)[O-])c2)cc1` here?
A: inactive

Q: With `CC(C)CC(C)(O)C#CC(C)(O)CC(C)C` (centres undefined) as the compound, how does the Potency read?
A: inactive

Q: Which Potency does the source give for `O=c1oc(=O)c2cc3c(=O)oc(=O)c3cc12` here?
A: inactive

Target: Peroxisome proliferator-activated receptor delta (Homo sapiens) (UniProt Q03181)
Sequence (Q03181 whole entry, looked up): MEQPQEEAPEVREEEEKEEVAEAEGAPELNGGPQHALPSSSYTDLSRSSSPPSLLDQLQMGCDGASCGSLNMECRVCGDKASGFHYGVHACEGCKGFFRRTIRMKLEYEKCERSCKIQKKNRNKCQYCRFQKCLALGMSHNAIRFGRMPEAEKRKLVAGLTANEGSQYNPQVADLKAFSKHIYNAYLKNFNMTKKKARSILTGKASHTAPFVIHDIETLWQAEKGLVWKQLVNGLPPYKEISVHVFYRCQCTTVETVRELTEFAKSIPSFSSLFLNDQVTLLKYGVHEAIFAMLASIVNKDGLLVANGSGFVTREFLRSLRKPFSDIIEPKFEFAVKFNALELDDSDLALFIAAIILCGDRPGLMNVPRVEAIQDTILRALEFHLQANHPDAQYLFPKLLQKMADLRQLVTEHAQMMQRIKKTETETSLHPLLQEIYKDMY
Assay: qHTS assay to identify small molecule antagonists of the peroxisome proliferator-activated receptor delta (PPARd) signaling pathway (AID 743215; active means well fitted inhibition curve with a large enough effect in the signal ratio in the repeat runs, not every such curve was filed as active; the % refers to the signal ratio;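 further: cells stimulated with agonist L165041 at 300 nM final during compound exposure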)
Settings: HEK293H PPARd-UAS-bla, beta-lactamase FRET ratio, antagonist, 17 h; series mostly up to 62 µM; ratio activity, negative = inhibition: at the top concentration
Outline: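 Antagonist-mode beta-lactamase reporter screen: HEK293H cells with UAS-bla under PPARd control, stimulated by 300 nM L165041 (final) alongside test compound for 17 h at 37 C, then FRET fluorescence after 2 h substrate incubation.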

Q: For `OC(CCl)CCl`, which Potency is on record?
A: inactive

Q: Which “ratio activity, negative = inhibition” value does the source give for `CN(C)CCC=C1c2ccccc2CCc2ccccc21` here?
A: -24.2% (inactive)

Q: For `NC=O`, which “ratio activity, negative = inhibition” value is on record?
A: -2.14% [at 80.4 µM] (inactive)

Q: Which Potency does the source give for `CCCCOCCOCCOCCO` here?
A: inactive

Q: Which Potency does the source give for `CCOCCOCCO` here?
A: inactive

Q: For `CCC(C)(O)CCCC(C)C` (centres undefined), which Potency is on record?
A: inactive

Q: For `Cc1ccc(C)c(O)c1C`, which Potency is on record?
A: inactive

Q: For `Cc1[nH]c(=O)c(C#N)cc1-c1ccncc1`, which “ratio activity, negative = inhibition” value is on record?
A: -2.33% (inactive)

Q: For `Cc1cccc(C(=O)O)c1`, which Potency is on record?
A: inactive

Q: With `OC1CCCCCCCCCCC1` as the compound, how does the Potency read?
A: inactive

Q: With `Nc1ncnc2nc[nH]c12` as the compound, how does the Potency read?
A: inactive

Q: For `CC(C(=O)O)c1cccc(C(=O)c2ccccc2)c1` (centres undefined), which “ratio activity, negative = inhibition” value is on record?
A: -3.28% (inactive)

Q: For `Cc1c(C(N)=O)cc([N+](=O)[O-])cc1[N+](=O)[O-]`, which Potency is on record?
A: inactive

Q: For `CC(C)OC=O`, which “ratio activity, negative = inhibition” value is on record?
A: -5.85% (inactive)

Q: For `O=[N+]([O-])c1ccc2c(c1)Cc1ccccc1-2`, which Potency is on record?
A: inactive

Q: Which Potency does the source give for `Cc1c(OCC(F)(F)F)ccnc1CS(=O)c1nc2ccccc2[nH]1` (centres undefined) here?
A: inactive

Q: For `c1ccc2c(c1)c1cccc3ccc4cccc2c4c31`, which “ratio activity, negative = inhibition” value is on record?
A: 1.92% (inactive)

Q: With `O=Cc1ccccc1O` as the compound, how does the Potency read?
A: inactive

Q: For `O=CCCCC=O`, which Potency is on record?
A: inactive

Q: With `COC(C)COC(C)COC(C)CO` (centres undefined) as the compound, how does the Potency read?
A: inactive

Q: Which Potency does the source give for `CC(C)Oc1ccc2c(=O)c(-c3ccccc3)coc2c1` here?
A: inactive

Q: For `C=C(C)C(=O)OCCOC(=O)C(=C)C`, which “ratio activity, negative = inhibition” value is on record?
A: 20.7% [at 80.4 µM] (inactive)

Q: Which Potency does the source give for `Clc1nc(Cl)c(Cl)c(Cl)c1Cl` here?
A: inactive

Q: For `CN1C(C(=O)Nc2ccccn2)=C(O)c2ccccc2S1(=O)=O`, which “ratio activity, negative = inhibition” value is on record?
A: -9.66% [at 80.4 µM] (inactive)

Q: Which Potency does the source give for `O=c1oc(=O)c2cc3c(=O)oc(=O)c3cc12` here?
A: inactive

Target: Bile acid receptor (Homo sapiens) (UniProt Q96RI1)
Sequence (Q96RI1 whole entry, looked up): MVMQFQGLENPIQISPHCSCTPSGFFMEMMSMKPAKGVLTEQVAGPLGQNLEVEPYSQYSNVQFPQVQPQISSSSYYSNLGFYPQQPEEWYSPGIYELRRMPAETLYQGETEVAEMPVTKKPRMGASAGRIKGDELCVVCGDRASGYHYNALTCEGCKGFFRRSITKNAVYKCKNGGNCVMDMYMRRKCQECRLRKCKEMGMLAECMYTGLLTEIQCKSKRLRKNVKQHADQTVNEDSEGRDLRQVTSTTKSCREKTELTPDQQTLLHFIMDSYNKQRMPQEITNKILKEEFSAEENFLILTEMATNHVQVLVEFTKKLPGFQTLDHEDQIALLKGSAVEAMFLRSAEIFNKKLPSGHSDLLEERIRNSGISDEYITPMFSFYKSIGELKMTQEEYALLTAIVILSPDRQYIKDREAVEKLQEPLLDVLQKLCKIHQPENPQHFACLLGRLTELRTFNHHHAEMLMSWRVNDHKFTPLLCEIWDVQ
Assay: qHTS assay to identify small molecule antagonists of the farnesoid-X-receptor (FXR) signaling pathway (AID 743217; active means well fitted inhibition curve with a large enough effect in the signal ratio in the repeat runs, not every such curve was filed as active; the % refers to the signal ratio; further: potency means the concentration at half of the fitted maximal effect)
Settings: HEK293T FXR-UAS-bla, beta-lactamase ratio, CDCA-stimulated, 16 h; series mostly up to 62.6 µM; activity change, negative = inhibition: at the top concentration
Outline: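 Beta-lactamase reporter under UAS control in HEK 293T cells; compound exposure 16 h at 37 °C in the presence of chenodeoxycholic acid (50 uM final); signal from B/G FRET substrate after 2 h at room temperature.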

Q: With `CN(C)CCC=C1c2ccccc2CCc2ccccc21` as the compound, how does the “activity change, negative = inhibition” value read?
A: -10.3% (inactive)

Q: Which Potency does the source give for `NC=O` here?
A: inactive

Q: Which Potency does the source give for `O=CCc1ccccc1` here?
A: inactive

Q: For `CCC(C)(O)CCCC(C)C` (centres undefined), which “activity change, negative = inhibition” value is on record?
A: 2.19% [at 81.1 µM] (inactive)

Q: Which Potency does the source give for `O=P(O)(O)O` here?
A: inactive

Q: Which Potency does the source give for `CCCCNS(=O)(=O)c1ccccc1` here?
A: inactive

Q: Which Potency does the source give for `Nc1ncnc2nc[nH]c12` here?
A: inactive

Q: For `CC(C)OC=O`, which Potency is on record?
A: inactive

Q: Which Potency does the source give for `Cc1c(OCC(F)(F)F)ccnc1CS(=O)c1nc2ccccc2[nH]1` (centres undefined) here?
A: inactive

Q: Which “activity change, negative = inhibition” value does the source give for `CC(C)OC(=O)C(C)(C)Oc1ccc(C(=O)c2ccc(Cl)cc2)cc1` here?
A: -15.3% (inactive)

Q: Which Potency does the source give for `c1ccc2c(c1)c1cccc3ccc4cccc2c4c31` here?
A: inactive

Q: Which Potency does the source give for `O=CCCCC=O` here?
A: inactive

Q: Which Potency does the source give for `COC(C)COC(C)COC(C)CO` (centres undefined) here?
A: inactive

Q: For `CC(C)Oc1ccc2c(=O)c(-c3ccccc3)coc2c1`, which Potency is on record?
A: inactive

Q: For `O=C(/C=C/C=C/c1ccc2c(c1)OCO2)N1CCCCC1`, which Potency is on record?
A: inactive and 54.9 µM (active)

Q: Which “activity change, negative = inhibition” value does the source give for `CN1C(C(=O)Nc2ccccn2)=C(O)c2ccccc2S1(=O)=O` here?
A: 2.56% (inactive)
